Screens as filed in PubChem.
Pf growth 48h: inhibits P. falciparum growth in the first generation, 48 h | Potency, µM (highest dose often 28.7 µM), usual class: inhibitors | 5.9% of 310,000 active | P. falciparum luciferase growth in erythrocytes, 48 h
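Luciferase-expressing P. falciparum in infected erythrocytes (2% hematocrit, 0.1% parasitemia final) in RPMI 1640/0.5% Albumax were exposed to compound for 48 hours at 37 C, 5% CO2; growth read as luminescence.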
FBPA Giardia inh: inhibitors of Giardia lamblia fructose-1,6-bisphosphate aldolase; A8B2U2; purified Giardia FBPA; Potency, µM (top dose mostly 59.6 µM), most hits filed as inhibitors; 0.71% of 290,000 active; AID 2451; further: nearly all actives have a fitted effect of over 55% in size
Target sequence (A8B2U2 whole entry, looked up): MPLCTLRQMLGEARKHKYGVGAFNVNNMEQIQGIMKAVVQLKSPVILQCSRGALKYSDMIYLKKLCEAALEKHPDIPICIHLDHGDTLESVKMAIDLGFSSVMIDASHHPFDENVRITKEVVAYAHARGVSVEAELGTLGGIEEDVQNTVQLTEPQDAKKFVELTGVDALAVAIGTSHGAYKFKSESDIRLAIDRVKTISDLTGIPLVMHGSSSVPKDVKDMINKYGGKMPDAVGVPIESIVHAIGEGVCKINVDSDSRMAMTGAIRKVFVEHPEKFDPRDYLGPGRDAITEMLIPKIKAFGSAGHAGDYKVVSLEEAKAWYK
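40 nM FBPA preincubated 10 min at RT with compound (up to 57.5 uM final), then substrate plus GAPDH/TPI/NAD/arsenate coupling and diaphorase/resazurin added. Fluorescence read after 20 min at RT, 525/598 nm.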
Sm TGR block: inhibitors of Schistosoma mansoni thioredoxin glutathione reductase; purified TGR, DTNB reduction, TNB absorbance 405 nm; Potency, µM (titrated, usually from 114 µM), actives largely listed as inhibitors; 3% of 360,000 active; Q962Y6; further: nearly all actives have a fitted effect of over 60% in size
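First, TGR (20 nM dispensed) and NADPH were mixed with compound. Second, a 15 min room-temperature incubation followed. Third, further NADPH and then DTNB were added to start the reaction. Finally, TNB absorbance was monitored kinetically.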
HCMV inh: inhibitors of human cytomegalovirus; 4.5% of 410,000 active; HFF cells, HCMV-luciferase reporter, 72 h; stronger effect = lower value; AID 1259415; activity change, negative = inhibition, % at 57.5 µM; in the data active means activity change below about -60%; inconclusive means no clear call, values can overlap the other calls; inactive means above about -39%
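Human foreskin fibroblasts infected with luciferase-reporter HCMV at MOI 1 PFU/cell, compounds at two doses. Luciferase measured 72 h post infection; normalized to buffer-only basal and Salinomycin (10uM) controls.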
Pf growth 96h: inhibits malaria parasite growth, 96 h; P. falciparum luciferase reporter growth, 96 h; Potency, µM (top dose mostly 28.7 µM), most hits filed as inhibitors; 6.9% of 320,000 active; AID 504834
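Delayed-death screen, second-generation endpoint: infected erythrocytes, 2% hematocrit, 0.05% parasitemia final; 96 hours at 37 C, 5% CO2; luciferase detection reagent; luminescence decrease equals reduced growth.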
A number is an active result; - = inactive; ? = inconclusive; . = not tested or not shown; [ ] = remark or other dose. Compounds with a hit are over-represented: about 14% of the library has one in this group of screens. Unless noted, the call rests on the fitted dose curve; in most records, active means well fitted curve in the direction sought with a large enough effect; inconclusive means small, poorly fitted or top-dose-only effect, or another doubt; inactive means no such curve, though single readings can be large; an effect the other way counts as inactive or inconclusive.

SMILES	Pf growth 48h	FBPA Giardia inh	Sm TGR block	HCMV inh	Pf growth 96h
CC1(C)CC(CCNC(=O)c2ccco2)CC(C)(C)N1	-	-	-	-	.
COC(=O)c1ccsc1NC(=O)CCS(=O)(=O)c1ccccc1	-	.	10µM	-	-
CCCS(=O)(=O)NC(=O)C1(C)CCN(C(=O)c2ccc(OC)cc2OC)C1 (stereo not given)	.	.	.	-	.
COc1ccc(CNC(=O)Cc2cccs2)cc1	-	-	-	.	?
COc1ccc(NC(C)=O)cc1S(=O)(=O)NCc1ccc2c(c1)OCO2	.	.	.	-88.1	.
O=C(c1cc(F)ccc1F)C1CCCN(C(=O)c2ccc(F)cc2Cl)C1 (stereo not given)	-	-	-	?	1.2µM
COC(=O)C1(C(C)=O)CC2=CC[C@@H]3C(=O)N(c4ccccc4)C(=O)[C@@H]3[C@@H]2Cc2ccccc2[C@@H]1C[N+](=O)[O-] (stereo not given in full)	.	-	.	.	.
O=C(N/N=C/c1cc([N+](=O)[O-])ccc1O)Nc1ccccc1	?	-	-	-	-
Cc1cc(C)c2cc(CN(CCN3CCCC3)C(=O)Nc3ccc(F)cc3)c(=O)[nH]c2c1	?	?	-	-	?
CN1CC=C2C(C#N)=C(N)C(C#N)(C#N)C(CCc3ccccc3)C2C1 (stereo not given)	-	?	-	.	7.4µM
CCOc1ccccc1CNC(=O)Cn1ccc2cc(S(=O)(=O)N3CCCC3)ccc21	?	-	-	-	13µM
O=C(COC(=O)C12CC3CC(CC(Br)(C3)C1)C2)Nc1c(F)cccc1F	.	.	.	-	.
COc1ccc(/C=C/C(=O)NCCCc2ccccc2)cc1OC	-	-	-	-	?
CCOc1cc(/C=C2\C(=O)ON=C2c2ccccc2)cc(Br)c1O	-[0.00184 µM]	-	1.4µM	-	-
CCc1ccc(CCC(=O)Nc2nnc(C)s2)o1	-	-	?	-	.
Cc1ccc(-c2ccc(=O)n(Cc3c(F)cccc3Cl)n2)cc1	13.1µM	-	-	?	-
O=C(COc1ccccc1Cl)Nc1ccc2c(c1)C(=O)NC2=O	-	.	-	-	?
O=C(COC(=O)c1ccc2c(c1)C(=O)N(c1cccc3ncccc13)C2=O)c1ccc(Cl)cc1	-	-	-	-89.0	-
c1ccc(CNc2ncnc3ccc(-c4cccnc4)cc23)cc1	.	-	.	.	.
COc1ccc(-n2c(CN3CCOCC3)nc3ccc([N+](=O)[O-])cc3c2=O)c(OC)c1	.	-	45µM	-	-
Cc1cc(C)c(S(=O)(=O)N2CCN(S(=O)(=O)N3CCOCC3)CC2)c(C)c1	-	-	-	-	2.33µM
CCOC(=O)Cc1ccc(NC(=O)n2ncc3c(C)cccc32)cc1	.	.	-	-74	.
Cc1ccc(/C=C2\SC(N3CCN(C(c4ccccc4)c4ccccc4)CC3)=NC2=O)o1	5.9µM	?	35µM	-	1.7µM
Cc1cccc(N2CCN(C(=O)c3ccc(-n4cncn4)c([N+](=O)[O-])c3)CC2)c1C	-	.	-	-	?
Cc1cc(N2CCN(C)CC2)nc2ccc(NC(=S)N3CCC4(CC3)OCCO4)cc12	4.1µM	-	-	-	12µM
SMILES	Pf growth 48h	FBPA Giardia inh	Sm TGR block	HCMV inh	Pf growth 96h
O=C(CN1CCCCCCC1)N/N=C/c1ccc([N+](=O)[O-])o1	?	?	14.1µM	?	-
COC(=O)N/N=C/c1ccc([N+](=O)[O-])s1	15µM	-	-	-	8.3µM
CCCC/C=C/C(NC(=O)Oc1cccc(C(F)(F)F)c1)c1ccccc1 (stereo not given)	.	-	.	.	.
COc1ccc(CC(=O)Oc2ccccc2Cl)cc1S(=O)(=O)N1CCOCC1	-	.	-	-	-
COC(=O)C1(CC(C)C)C=C2C(=C(C)C(=O)C2C)CN1 (stereo not given)	.	-	.	.	.
O=[N+]([O-])c1ccc(/C=N/Nc2nc(N3CCCCC3)nc(N3CCCCC3)n2)cc1	?	-	-	-	-
Cn1cnnc1SCC(=O)c1c[nH]c2ccccc12	-	-	?	-	.
Cc1ccccc1NC(=O)Cn1nc(-c2ccc(F)cc2)c2cnc3ccccc3c21	.	.	-	-	.
COc1ccc2nc(Cl)c(C3CC(c4ccco4)=NN3C(=O)CCC(=O)O)cc2c1 (stereo not given)	-	-	?	-	?
Cc1ccc(-n2c(C)cc(C(=O)CN3CCCCC3)c2C)cc1	?	-	-	-	?
Cc1ccc2c(Cl)cc(Cl)c(O)c2n1	.	-	.	-75	.
O=C(Nc1ccc(Cl)c(C(F)(F)F)c1)c1ccc2c(c1)CCN2S(=O)(=O)c1ccccc1	.	.	-	-74.5	.
CCCN(C(=O)c1c(CC)noc1C)c1c(N)n(Cc2ccccc2)c(=O)[nH]c1=O	-	.	-	-	-
